# Test results: PubChem BioAssay (NCATS)
# Records with an inconclusive call do not appear. Entries that show only a call come without a potency. The source made the active and inactive calls. The call rests on the fitted dose curve; in most records, active means well fitted inhibition curve with a large enough effect; inconclusive means small, poorly fitted or top-dose-only effect; inactive means no such curve, though single readings can be large or run the other way.
# Assay: Primary fluorescence-based thiol-reactive (MSTI) qHTS assay for identification of artifact compounds. (AID 1845221); further: nearly all actives have a fitted effect of over 65% in size;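 on activity change, negative = thiol reactive: thiol-reactive compounds lower the probe fluorescence signal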
# Conditions: MSTI thiol-reactivity probe, 1 h; series mostly up to 53.8 µM
# Summary of the method: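 Curve-fitted percent inhibition (4-parameter Hill) derived from fluorescence, Ex 525/Em 598 nm, scaled with Acetyl-MSTI and MSTI; 1 h incubation at room temperature.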
# Potency means the concentration at half of the fitted maximal effect.
SMILES,"activity change, negative = thiol reactive",Potency
CC1(C)CC[C@]23CO[C@@]4(CCC5[C@@]6(C)CC[C@H](O[C@@H]7OC[C@H](O[C@@H]8O[C@H](CO)[C@@H](O)[C@H](O)[C@H]8O[C@@H]8OC[C@@H](O)[C@H](O)[C@H]8O)[C@H](O)[C@H]7O[C@@H]7O[C@H](CO)[C@@H](O)[C@H](O)[C@H]7O)[C@@](C)(CO)C6CC[C@@]5(C)[C@]4(C)C[C@H]2O)[C@@H]3C1 (stereo not given in full),317% [at 11.5 µM] (inactive),–
CCNC(=O)c1noc(-c2cc(Cl)c(O)cc2O)c1-c1ccc(OC)cc1,–,inactive
CN1CCC(c2cn(C)c3ccc(OS(=O)(=O)c4c(F)cccc4F)cc23)CC1,–,inactive
C[C@@H]1O[C@@H](O[C@H]2[C@H](O[C@H]3CC[C@@]4(C)C(CC[C@]5(C)C4C=C[C@]46OC[C@@]7(CCC(C)(C)C[C@H]74)[C@@H](O[C@@H]4O[C@@H](C)[C@H](O)[C@@H](O)[C@H]4O)C[C@]65C)[C@]3(C)CO)O[C@H](CO)[C@@H](O)[C@@H]2O[C@@H]2O[C@H](CO)[C@@H](O)[C@H](O)[C@H]2O)[C@H](O)[C@H](O)[C@H]1O (stereo not given in full),75.2% [at 11.5 µM] (inactive),–
COc1ccc(CCN(C)CCCOc2nsc(-c3ccccc3)n2)cc1OC,–,inactive
O=C(O)c1ccc(N2C(=O)/C(=C/c3ccc(-c4ccc([N+](=O)[O-])cc4)o3)C=C2c2ccccc2)cc1,–,0.423 µM (active)
CCCC1(CCC)CCC2(CCN(CCCN(CC)CC)C2)CC1,–,inactive
COc1ccc(NC(=O)c2ccc(-c3ccc(-c4nnc(C)o4)cc3C)cc2)cc1N1CCN(C)CC1,–,inactive
CC(=O)O[C@H]1CC(C)(C)CC2[C@]13CO[C@@]21CCC2[C@@]4(C)CC[C@H](O[C@@H]5OC[C@H](O[C@@H]6O[C@H](CO)[C@@H](O)[C@H](O)[C@H]6O[C@@H]6OC[C@@H](O)[C@H](O)[C@H]6O)[C@H](O)[C@H]5O[C@@H]5O[C@H](CO)[C@@H](O)[C@H](O)[C@H]5O)[C@@](C)(CO)C4CC[C@@]2(C)[C@]1(C)C[C@H]3O (stereo not given in full),28.4% [at 11.5 µM] (inactive),–
CCOC(=O)N1CCC(CN(Cc2ccc(Cl)cc2)Cc2ccc([N+](=O)[O-])s2)C1 (stereo not given),–,13.4 µM (active)
Cc1nc(Nc2cnn(C3CCNCC3)c2)nc2c1N(C)C(=O)c1cc3ccccc3cc1N2C,–,inactive
Cc1cc(NC(=O)c2cccc(NC(=O)/C=C/CN(C)C)c2)ccc1Nc1nccc(-c2cccnc2)n1,–,inactive
CN(C)CC1CCn2c(c(C3=C(c4cn(C)c5ccccc45)C(=O)NC3=O)c3ccccc32)C1 (stereo not given),–,inactive
CC(=O)c1c(C)cc2cccc(O)c2c1O[C@@H]1O[C@H](CO)[C@@H](O)[C@H](O)[C@H]1O,–,5.21 µM (active)
Cc1cc2c(c(=O)o1)C=C1CC[C@H]([C@H](C)Cn3cnc(=N)c4[nH]cnc43)C[C@@H]1O2,–,inactive
